High-throughput results as filed in PubChem BioAssay.
An excerpt weighted towards active compounds, which were near 16% of everything screened.
miR-21 reporter = qHTS Assay for Modulators of miRNAs and/orActivators of miR-21. HeLa miR-21 FLuc reporter, luciferase, 48 h. Potency, µM (series often up to 38.3 µM), most hits filed as activators. 340,000 tested, under 10 active. AID 2288, 2010;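 note: miR-21 action dims this reporter so a rising signal means less miR-21 action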
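HeLa cells endogenously expressing miR-21, stably carrying CMV-driven firefly luciferase with a downstream miR-21 binding site, 2000 cells/well. Titrations up to approximately 40 uM, 48 hours; luciferase luminescence read.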
TDP1 cell CPT = qHTS for Inhibitors of human tyrosyl-DNA phosphodiesterase 1 (TDP1): qHTS in cells in presence of CPT; actives 12% (n = 420,000); chicken DT40 Tdp1-/-;hTDP1 cells + 20 nM CPT, ATP luminescence, 48 h; Potency, µM (series often up to 46.2 µM), usual class: inhibitors; AID 686979, 2013; note: nearly all actives have a fitted effect of over 55% in size
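Cell growth measured by CellTiter-Glo luminescence after a minimum 48 h, 37 C compound exposure with 20 nM CPT in Tdp1-knockout DT40 cells stably expressing hTDP1, seeded 400/well; qHTS titration format.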
TDP1 inh = qHTS Assay for Inhibitors of Tyrosyl-DNA Phosphodiesterase (TDP1) | Tyrosyl-DNA phosphodiesterase 1 (Homo sapiens), Q9NUW8 | recombinant TDP1, AlphaScreen DNA substrate cleavage | Potency, µM (series often up to 130 µM), actives largely listed as inhibitors | actives 0.28% (n = 350,000) | AID 485290, 2010; note: nearly all actives have a fitted effect of over 40% in size
Target sequence (Q9NUW8 whole entry, looked up): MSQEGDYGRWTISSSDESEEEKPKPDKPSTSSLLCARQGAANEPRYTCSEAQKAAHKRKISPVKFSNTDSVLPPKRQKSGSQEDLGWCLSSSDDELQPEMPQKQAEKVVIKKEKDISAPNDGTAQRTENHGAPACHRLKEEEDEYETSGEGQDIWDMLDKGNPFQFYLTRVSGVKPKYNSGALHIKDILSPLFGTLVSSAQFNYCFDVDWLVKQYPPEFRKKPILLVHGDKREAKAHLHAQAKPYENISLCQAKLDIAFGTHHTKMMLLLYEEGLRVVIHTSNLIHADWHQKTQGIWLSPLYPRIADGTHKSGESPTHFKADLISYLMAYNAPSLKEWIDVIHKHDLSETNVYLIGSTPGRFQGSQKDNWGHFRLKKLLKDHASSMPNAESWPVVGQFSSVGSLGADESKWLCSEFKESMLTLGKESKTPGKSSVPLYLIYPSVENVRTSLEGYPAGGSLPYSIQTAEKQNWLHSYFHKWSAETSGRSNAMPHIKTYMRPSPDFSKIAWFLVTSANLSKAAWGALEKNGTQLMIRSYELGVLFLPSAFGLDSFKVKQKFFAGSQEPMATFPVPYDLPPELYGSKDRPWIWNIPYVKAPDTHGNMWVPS
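Enzyme-compound mixtures sat 15 min at room temperature, followed by a 5 min reaction with 15 nM final substrate and 10 min with AlphaScreen beads. Recombinant human Tdp1 was used at 1 nM final.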
TDP1 cell noCPT = qHTS for Inhibitors of human tyrosyl-DNA phosphodiesterase 1 (TDP1): qHTS in cells in absence of CPT. DT40 Tdp1-/- hTDP1 cells, no CPT, ATP luminescence, 48 h. Potency, µM (titrated, usually from 46.2 µM), actives largely listed as inhibitors. actives 15% (n = 420,000). AID 686978, 2013; note: nearly all actives have a fitted effect of over 55% in size
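Seeded 400 DT40-hTDP1 cells/well (vehicle DMSO, no 20 nM CPT); pinned compounds; ≥48 hr at 37 °C; CellTiter-Glo luminescence as viability measure.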
uPA generation = qHTS for Inhibitors of Cell Surface uPA Generation; AID 540303, 2011; Potency, µM (series often up to 38.3 µM), most hits filed as inhibitors; cell surface uPA generation assay, qHTS; actives 0.31% (n = 330,000); active = well fitted inhibition curve with a large enough effect; inconclusive = small, poorly fitted or top-dose-only effect; inactive = no such curve, though single readings can be large or run the other way; tested in mouse RAW 264.7 cells; note: nearly all actives have a fitted effect of over 55% in size
Of the large screens only hits and unclear results are named; the others gave an inactive call; ! = not confirmed by another sample. Unless noted, calls come from the whole dose curve; as a rule, active = well fitted curve in the direction sought with a large enough effect; inconclusive = small, poorly fitted or top-dose-only effect, or another doubt; inactive = no such curve, though single readings can be large; an effect the other way counts as inactive or inconclusive.

O=C(C1CCC(=O)N(C2CCCCCC2)C1)N1CCN(c2ccccc2Cl)CC1 (stereo not drawn)	TDP1 cell CPT inconclusive, TDP1 cell noCPT 21µM
COc1ccc(CCNC(=O)[C@H](CCSC)NC(=O)N2CCn3c2nc2ccccc23)cc1OC	TDP1 cell CPT inconclusive
O=C1NC[C@H](Cc2ccccc2)N(C[C@H]2CCCN2C[C@H](Cc2ccccc2)N2C[C@H](Cc3ccccc3)N(CCc3ccccc3)C(=O)C2=O)C1=O	TDP1 cell CPT inconclusive, TDP1 cell noCPT 16µM, uPA generation inconclusive (no result: miR-21 reporter, TDP1 inh)
O=C(/C=C/c1ccco1)NC(=S)Nc1cc(-c2nc3ccccc3s2)ccc1Cl	TDP1 cell CPT 11.6µM, TDP1 cell noCPT 23.1µM
O=C(O)c1cccnc1SC1CC(=O)N(c2cccc(C(F)(F)F)c2)C1=O (stereo not drawn)	none
O=C1c2ccccc2C(=O)N1Cc1ccco1	none
CCc1ccc(C(C(=O)NCc2ccc(F)cc2)N(C(=O)c2csnn2)C2CC2)cc1 (stereo not drawn)	TDP1 cell noCPT inconclusive
CC(CCc1ccccc1)NC(=O)Cn1ncc2c3ccccc3n(Cc3cccc(Cl)c3)c2c1=O (stereo not drawn)	TDP1 cell CPT inconclusive, TDP1 cell noCPT inconclusive (no result: uPA generation)
COC(=O)c1ccc(Nc2nc(C)cc(=O)[nH]2)cc1	none
Cc1cc(C)cc(OCC(=O)Nc2ccccc2N2CCCCC2)c1	TDP1 cell CPT inconclusive, TDP1 cell noCPT inconclusive
O=C(COC(=O)Cc1ccc(Cl)cc1)Nc1cc(S(=O)(=O)N2CCOCC2)ccc1N1CCCC1	none
OCC1(Cc2ccc(Cl)cc2)CCN(CCCc2ccccc2)CC1	TDP1 cell CPT inconclusive, TDP1 cell noCPT 23µM
O=C(O)c1ccccc1C(=O)Nc1ccc(Br)c(C(F)(F)F)c1	none
CC(=O)Nn1c(COc2ccccc2C)nc2ccccc2c1=O	none
COc1ccc2[nH]cc(CCNc3nc(-c4cccnc4)nc4ccccc34)c2c1	TDP1 cell CPT 23.1µM, TDP1 cell noCPT inconclusive (no result: miR-21 reporter, TDP1 inh, uPA generation)
CCCNC(=O)C1(C)CCN(Cc2ccc(OC)c3ccccc23)C1 (stereo not drawn)	TDP1 cell CPT inconclusive, TDP1 cell noCPT 20.6µM (no result: miR-21 reporter, TDP1 inh, uPA generation)
CCOC(=O)c1cc2c(ccn2C)n1CC(=O)N(Cc1ccccc1)c1ccc(F)cc1	none
COc1ccc(N2CCN(C(CNC(=O)c3ccco3)c3cccnc3)CC2)cc1 (stereo not drawn)	TDP1 cell CPT inconclusive, TDP1 cell noCPT inconclusive
O=C(N/N=C/c1ccc(O)cc1)c1cccc(C(F)(F)F)c1	TDP1 cell noCPT inconclusive
COc1cccc(-n2c(=O)c3c(C)c(C)sc3n(CC(=O)NCc3ccc(C)cc3)c2=O)c1	none (no result: uPA generation)
O=C(C=Cc1ccc2c(c1)OCO2)C1CC1	TDP1 cell noCPT inconclusive (no result: miR-21 reporter, TDP1 inh, uPA generation)
Cc1ccc(-c2csc(NC(=O)CSC3=NCCS3)n2)cc1	TDP1 cell CPT inconclusive
CCOC(=O)c1[nH]c(C=O)c(C(=O)OCC)c1C	TDP1 cell CPT 0.65µM, TDP1 cell noCPT 0.65µM
COc1ccc(-n2nc(C(=O)N3CCC(N4CCCCC4)CC3)c3c4ccccc4n(C)c3c2=O)cc1	TDP1 cell CPT inconclusive, TDP1 cell noCPT inconclusive
Cc1cccc(N2CCN(C(=S)NC3CCCCC3)CC2)c1C	TDP1 cell CPT inconclusive, TDP1 cell noCPT 16µM
CCN(CC(=O)Nc1ccc(NC(C)=O)cc1)C(=O)/C=C/c1cn(-c2ccccc2)nc1-c1ccc(F)cc1	none (no result: miR-21 reporter, TDP1 inh)
CC(=O)c1ccc(-c2cnc3c(NC=O)cc(-c4ccc(N5CCN(C)CC5)cc4)cn23)cc1	TDP1 cell CPT inconclusive, TDP1 cell noCPT 20.6µM (no result: miR-21 reporter, TDP1 inh, uPA generation)
COc1ccc(OC)c(NC(=O)C2=C(C)C(=O)OC23CCN(C(C)C)CC3)c1	TDP1 cell noCPT inconclusive (no result: uPA generation)
O=C(CCSc1nc2cc(Cl)ccc2o1)N1CCOCC1	TDP1 cell CPT inconclusive
C#CCOc1nc2c(c(=O)n(C)c(=O)n2C)n1Cc1ccccc1	TDP1 cell CPT 12µM, TDP1 cell noCPT 12µM
COc1ccc(OC)c(/C=N/NC(=O)CC2C(=O)NN=C2C)c1 (stereo not drawn)	none
COc1cccc(/C=N/Nc2nnc(C)n2N)c1OCc1ccccc1Cl	TDP1 cell CPT inconclusive, TDP1 cell noCPT 23.1µM
CCC(=O)c1ccc(OCC(=O)Nc2ccc3c(c2)OCCO3)cc1	TDP1 cell noCPT 11.6µM (no result: miR-21 reporter)
Cc1ccc(S(=O)(=O)N/N=C\c2cn(CC(N)=O)c3ccccc23)cc1	none
CCN1C(=O)c2ccccc2S(=O)c2ccc(C(=O)N3CCCCCC3)cc21 (stereo not drawn)	TDP1 cell CPT inconclusive, TDP1 cell noCPT inconclusive, uPA generation inconclusive
COc1cc(OC)cc(C(C(=O)NCc2ccccc2)N(Cc2ccco2)C(=O)c2ccno2)c1 (stereo not drawn)	TDP1 cell CPT inconclusive, TDP1 cell noCPT 23µM
COc1ccccc1-n1cnnc1SCC(=O)Nc1cccc(S(=O)(=O)N2CCCCC2)c1	none (no result: TDP1 cell CPT, TDP1 cell noCPT, uPA generation)
CCOC(=O)c1cc2sccc2n1CC(=O)N1c2ccccc2CC1C (stereo not drawn)	TDP1 cell CPT 18µM, TDP1 cell noCPT 21µM
Cc1ccc(-c2nc(Nc3cccc(O)c3)c3ccccc3n2)cc1	TDP1 cell CPT 21µM, TDP1 cell noCPT 23µM (no result: TDP1 inh)
O=[N+]([O-])c1ccc2c(c1)c(-c1ccccc1)nc1nncn12	TDP1 cell noCPT 7.3µM
Cc1ccccc1N(C(=O)c1ccccn1)C(C(=O)NCc1ccccc1)c1ccncc1 (stereo not drawn)	none
COc1ccccc1/C=N/NC(=O)c1ccc(NC(=O)c2cccc([N+](=O)[O-])c2)cc1	none (no result: TDP1 cell CPT, TDP1 cell noCPT, uPA generation)
CCC(=O)c1ccc(OCC(=O)Nc2ccccc2N2CCCCC2)cc1	TDP1 cell CPT 2.59µM, TDP1 cell noCPT 2.91µM
CCCNC(=O)C1(C)CCN(Cc2ccc(C)c3ccccc23)C1 (stereo not drawn)	TDP1 cell CPT inconclusive, TDP1 cell noCPT 23.1µM (no result: miR-21 reporter, TDP1 inh, uPA generation)
O=C(Nc1ccccc1)N1CCCC(c2nc(-c3ccc(F)cc3)no2)C1 (stereo not drawn)	TDP1 cell CPT inconclusive, TDP1 cell noCPT 18µM
Cc1ccc(/C=C2\CC(C)CC3=C2NC(=S)NC3c2ccc(C)cc2)cc1 (stereo not drawn)	TDP1 cell CPT inconclusive, TDP1 cell noCPT 15µM
CC1(C)Cc2ccccc2-c2nc(NCCCO)[nH]c(=O)c21	none
CCC(CC)Nc1ccc(C(CC(N)=O)NC(=O)Cc2cccc3ccccc23)cc1[N+](=O)[O-] (stereo not drawn)	none (no result: TDP1 inh)
